Test results from PubChem BioAssay AID1345082 (National Center for Advancing Translational Sciences (NCATS), 2018).
The whole screen tested about 94,000 compounds, of which about 4,000 (4.3%) were called active. Another 29% or so got no clear call; they are omitted. The call rests on the fitted dose curve; in most records, active means well fitted inhibition curve with a large enough effect; inconclusive means small, poorly fitted or top-dose-only effect; inactive means no such curve, though single readings can be large or run the other way. The list comes from a sample in which actives are over-represented; it also holds similar structures and randomly drawn compounds. A call without a number means that no potency is given here.

test: Cytotoxic Profiling in NIH 3T3 Cell Line of Diverse Libraries Using Quantitative High-Throughput Screening; conditions: NIH 3T3 viability, CellTiter-Glo ATP luminescence, 48-72 h; series mostly up to 96.7 µM; further: nearly all actives have a fitted effect of over 55% in size
How it was run: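 Luminescent ATP readout (CellTiter-Glo, 10 min RT) after 48 or 72 hr compound exposure of NIH 3T3 cells seeded at 400 cells/well in 1536-well format; quantitative HTS.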
Potency means the concentration at half of the fitted maximal effect.

Compound	Potency
CC1=C[C@@H](CN(C)CCc2ccccn2)[C@H](C(C)C)C[C@H]1Cc1nnc(-c2ccccc2F)o1	35.5 µM (active)
O=C(Cn1nc2c(cc1=O)CCCC2)NC1CCCc2c1[nH]c1c(Cl)cccc21 (centres undefined)	inactive
COCC(=O)Nc1ccc([C@@H](O)[C@H]2COCC(=O)N2Cc2ccc(C(F)(F)F)cc2)cc1	inactive
COc1ccc(S(=O)(=O)N2C[C@@H](Oc3ccccc3)C[C@@H]2C(=O)N2CCOCC2)cc1	inactive
COc1ccc([S+](=O)([O-])c2nnn3c2nc(NC2CCCC2)c2ccccc23)cc1	inactive
Cc1ccccc1N1Cc2c(NCC(C)C)ncnc2N(C)CC1=O	inactive
CCn1ccnc1CN(C)C1CCCN(CCc2ccccc2)C1 (centres undefined)	inactive
CCn1cc(S(=O)(=O)N2CC[C@@H]3C(=O)NCCCCCCN(Cc4ccncc4)[C@@H]3C2)cn1	inactive
CC(C)CCN1CCC2(C1)C(=NC1CCCCC1)NC(=O)N2c1cc(F)cc(F)c1 (centres undefined)	35.5 µM (active)
Cc1ncc(C(=O)N2C[C@@H](C(=O)O)[C@H](c3ccc4c(c3)OCO4)C2)c(C)n1	inactive
CC(C)CCNC(=O)c1cnc2c(c1)N(Cc1ccccc1)CCC2	79.4 µM (active)
CN(C(=O)c1ccccc1)C1CCc2ccccc21 (centres undefined)	inactive
O=c1[nH]c(C2CCCN(Cc3ccccn3)C2)nn1-c1ccc(Cl)cc1 (centres undefined)	3.16 µM (active)
Cc1noc(C)c1[S+](=O)([O-])N1CCC2(CC(C(C)C)=NO2)C1 (centres undefined)	inactive
O=C(NCc1nc(-c2cccc(F)c2)c(-c2ccccn2)[nH]1)[C@@H]1CCCN1	inactive
CC(C)NC(=O)NC1CCCN(c2ccc3nnc(C4CC4)n3n2)C1 (centres undefined)	inactive
CN(c1ccccc1)c1cc(=O)c2ccnc(Nc3cccc([S+](C)(=O)[O-])c3)c2o1	8.91 µM (active)
Cc1cccc(-c2cc(C3CCN(S(=O)(=O)c4cccc(C#N)c4)CC3)[nH]n2)c1	5.01 µM (active)
O=[S+]([O-])(c1cccc(C(F)(F)F)c1)N1CCC2(CCN(CCc3ccccc3)c3ccccc3O2)CC1	inactive
COc1ccc(C(=O)NC[C@@H]2C=C(C)[C@H](Cc3nnc(-c4cncn4C)o3)C[C@H]2C(C)C)cc1	25.1 µM (active)

Compound	Potency
O=C(Cc1ccsc1)NCC1CCCCC(=O)N1 (centres undefined)	inactive
CC(=O)NC(C)c1nnc2n1CCN([S+](=O)([O-])c1ccccc1)C2 (centres undefined)	inactive
Fc1ccc(CN2CCOC[C@H]2c2ncc(-c3cccnc3)[nH]2)cc1	inactive
CCC1CN(Cc2cn(-c3ccccc3)nc2-c2ccc(OC)cc2F)CCO1 (centres undefined)	inactive
COC(=O)[C@@H]1Cc2c([nH]c3ccccc23)[C@H]2C[C@H](NCCNC(C)=O)C[C@@H](c3ccc(C)cc3)N21	25.1 µM (active)
COc1ccc(CC(=O)Nc2cc(-c3cccnc3)nn2-c2ccccc2)cc1	inactive
CN(CCc1ccccn1)[C@H]1[C@@H]2OC[C@@H](O2)[C@@H](NC(=O)Nc2ccc(F)cc2)[C@@H]1O	inactive
O=C(NCc1ccncc1)C1CC(=O)N(c2n[nH]c3ccccc23)C1 (centres undefined)	inactive
CCOc1ccc(-c2noc(-c3ncn4c3COC(c3ccc(OC)cc3)C4)n2)cc1 (centres undefined)	inactive
CC(C)CN1CCOC[C@H](Oc2ccc(S(C)(=O)=O)cc2)C1	inactive
COCC(=O)NCCC1CCN(C(=O)Nc2cc(F)cc(F)c2)CC1	inactive
C[S+](=O)([O-])c1cccc(-c2ncc3c(n2)OCCN(Cc2ccc(F)cc2F)C3=O)c1	28.2 µM (active)
C=CCOC(=O)Nc1nc2c(s1)C[C@@H]1[C@](C)(CO)[C@H](O)CC[C@@]1(C)[C@@H]2CC(=O)N(CC)CC	inactive
CC(C)NC(=O)C(C)[C@@H]1CC[C@@]2(C)CC[C@H](N[S+](C)(=O)[O-])[C@@H](C)[C@@H]2[C@H]1O (some centres undefined)	inactive
CC(=O)NC[C@@H]1C=C(C)[C@H](CC(=O)N2CCCC2)C[C@H]1C(C)C	inactive
Nc1nc(CCCNC(=O)C2NCCc3[nH]cnc32)cs1 (centres undefined)	inactive
Cn1nc2n(c1=O)CCN(S(=O)(=O)c1ccc(C#N)cc1)CC2	inactive
NC(=O)c1cccc(-c2ncc3c(n2)OCCN(c2cccc(C(F)(F)F)c2)C3=O)c1	15.8 µM (active)
Cc1noc([C@H]2CCN(Cc3ccccc3F)C[C@H]2NC(=O)C2CC2)n1	inactive
C[C@]1(CO)[C@H]2Cc3sc(NC(=O)C4CCC4)nc3[C@@H](CC(=O)N3CCCCC3)[C@]2(C)CC[C@H]1O	inactive

Compound	Potency
O=C1Nc2ccc(-c3ccccc3F)cc2C(=O)N2CCN(C(=O)c3cccs3)C[C@H]12	inactive
O=C1CCCCC(CNC(=O)c2cc(F)ccc2F)N1 (centres undefined)	inactive
O=C(C[C@@H]1O[C@H](CNC(=O)C2CC2)[C@@H](O)[C@H]1O)NCCN1CCOCC1	inactive
CCN1CCN(CCNC(=O)C2Cn3cccc3C(=O)N2Cc2cccnc2)CC1 (centres undefined)	inactive
c1cncc(-c2cnc([C@@H]3COCCN3Cc3cnc4ccccc4c3)[nH]2)c1	inactive
CCCN1CCCC2(CCN(C(=O)C(=O)c3cccn3C)C2)C1=O (centres undefined)	inactive
Cc1cn2nc(C(=O)Nc3ccc(F)cc3F)cc2c(N(C)Cc2ccccc2)n1	inactive
CC1(CCCCc2ccccc2)COc2ccc(C(=O)N3CC[S+](=O)([O-])CC3)cc2N1 (centres undefined)	inactive
O=C(Cc1ccccc1)Nc1ccc([C@@H](O)[C@H]2COCC(=O)N2)cc1	inactive
CC1=C[C@@H](CNC(=O)CC2(CC(=O)O)CCCC2)[C@H](C(C)C)C[C@H]1Cc1nc2c(C)cccc2[nH]1	inactive
OC[C@@H]1O[C@H](CNC2CCOCC2)[C@H](N2CCCC2)[C@@H]1O	inactive
CC1=C[C@@H](CN(CC2CC2)CC2CC2)[C@H](C(C)C)C[C@H]1Cc1nc2c(C)cccc2[nH]1	79.4 µM (active)
COCc1nncn1C1CCN(C(=O)c2ccccc2F)CC1	inactive
CC1=C[C@@H](CNC2CCN(C)CC2)[C@H](C(C)C)C[C@H]1Cc1nc2ccccc2[nH]1	35.5 µM (active)
CCc1cc(N2CCN(CC3(O)CCCNC3)CC2)ncn1 (centres undefined)	inactive
O=C(C1CCCN(Cc2cccc(-c3ccc(F)cc3F)c2)C1)N1CCN(Cc2ccccc2)CC1 (centres undefined)	39.8 µM (active)
CN(C)C[C@@H]1CN(C2CCOCC2)C[C@H]1NC(=O)c1ccco1	inactive
CCn1nc(C)c(-c2cc(C(=O)N3CCCCCCNC(=O)[C@@H]4CCCC[C@@H]43)no2)c1C	inactive
O=C(Nc1ccccc1)N1CCC(C(=O)N2CCC(N3CCOCC3=O)CC2)CC1	inactive
